The structures appear in SMILES notation. In all, about 50,000 compounds went through this assay and about 800 (1.6%) showed an effect of 50% or more. For the sample, strong results were picked, then their nearest neighbours and some compounds at random.

The target in the assay is Bcl-2-like protein 10 (Homo sapiens) (UniProt Q9HD36). The assay can be described thus: Phenotype converters, Bcl-B/TR3 peptide binding displacement, primary biochemical FP (AID 1240).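 Note: 0% = Bcl-B with tracer peptide and DMSO and 100% = tracer peptide lacking Bcl-B.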 The conditions noted are these: GST-Bcl-B / FITC-TR3 peptide fluorescence polarization; stronger effect = higher value; compound at 3.75 mg/L. (In general: Polarisation of emitted light reports the rotation of a fluorescent probe.)
Chain of Bcl-2-like protein 10 (Homo sapiens) (Q9HD36 whole entry, looked up): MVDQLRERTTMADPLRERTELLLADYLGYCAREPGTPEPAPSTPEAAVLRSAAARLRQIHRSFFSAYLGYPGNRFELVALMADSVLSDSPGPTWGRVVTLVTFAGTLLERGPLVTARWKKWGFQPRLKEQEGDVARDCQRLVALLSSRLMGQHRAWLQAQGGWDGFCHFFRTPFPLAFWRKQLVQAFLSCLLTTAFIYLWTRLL
With `Cc1nn(-c2ccccc2)c(C)c1/C=N/O`, the displacement stood at 3.2%.

Consider `Cc1cc(C(=O)N/N=C/c2ccc(Br)c([N+](=O)[O-])c2)n[nH]1`, for which the displacement was 5.2%.

On to `O=c1[nH]c2ccc(Nc3nc4ccccc4nc3NS(=O)(=O)c3ccc(Cl)cc3)cc2[nH]1`, for which the displacement was found to be 102%.

Take `CCOC(=O)C1=C(C)NC(=O)/C1=C\c1cccs1`: the displacement worked out at 108%.

For `O=C1NC(=S)S/C1=C\c1cn(CCOc2ccccc2F)c2ccccc12`, the displacement worked out at -62.3%.

For the compound `CCOc1ccc(/C=C2/SC(=S)NC2=O)cc1Cl`, the displacement came out at 11.7%.

`COc1ccc(OC)c(/C=N/NC(=O)CSc2ncccn2)c1`: the displacement is 1.1%.

In the case of `COC(=O)c1sccc1NC(=O)c1cc(-c2cccs2)nc2ccccc12`, the displacement was 60.4%.

In the case of `Cc1ccc2[nH]c(O)c(N=NC(=O)c3cc4ccccc4nc3C)c2c1`, the displacement stood at 5.5%.

Turning to `Nn1c(Nc2ccccc2)nc2ccccc2c1=O`, the displacement was determined as -15.5%.

Consider `O=C1C2=C(Nc3ccccc3SC2c2ccc3c(c2)OCO3)c2ccccc21` (stereo not given), for which the displacement came to -16.3%.

For `Cc1c(/C=C2\C(=O)NC(=O)N(c3ccc(Cl)cc3)C2=O)c2ccccc2n1C`, the displacement worked out at 104%.

As for `O=C(Nc1ccccc1Cl)c1ccc2ccccc2n1`, the displacement is 1%.

For the compound `CC(=O)N(c1ccccc1)c1nnc(C)s1`, the displacement is -0.3%.

For `CCCC1CCc2nc3ccccc3c(C(=O)O)c2C1` (stereo not given), the displacement was found to be -10.4%.

Consider `CC(=O)Oc1cccc(/C=C2\C=C(c3ccc(C)cc3)OC2=O)c1`, for which the displacement is 7%.

Consider `Cc1ccc(-c2nnc3s/c(=C\c4ccccc4Cl)c(=O)n23)cc1`, for which the displacement is 30.3%.

For `Cc1cc2[nH]c(=O)cc(-c3ccccc3)n2n1`, the displacement is -5.3%.

On to `Cc1cc(C=C2C(=O)c3ccccc3C2=O)c(C)n1-c1cccc([N+](=O)[O-])c1`, for which the displacement was 11.8%.

With `Cc1ccc2nc(-c3ccc(OCC(=O)N/N=C/c4ccc([N+](=O)[O-])o4)cc3)cc(-c3ccccc3)c2c1`, the displacement is -16.7%.

Regarding `Cc1cc(C=C2C(=O)NC(=S)NC2=O)c(C)n1-c1ccc(N2CCOCC2)cc1`, the displacement is 22.3%.

In the case of `Cn1c2c(c(=O)n(C)c1=O)C(c1ccc(Br)cc1)C1=C(N2)c2ccccc2C1=O` (stereo not given), the displacement was -10.4%.

With `CC(C)CC(NC(c1ccccc1)(c1ccccc1)c1ccccc1)C(=O)O` (stereo not given), the displacement was 8.9%.

For `O=C(CNc1ccc2ccccc2c1)N/N=C/c1ccc(Br)c([N+](=O)[O-])c1`, the displacement is -4.4%.

`O=C(NC1CCCCC1)c1ccc([N+](=O)[O-])cc1`: the displacement came to 0.7%.

As for `O=C(NCc1cccs1)c1sc2cc(F)ccc2c1Cl`, the displacement was -3.8%.

With `O=[N+]([O-])c1ccc(N2CCN(S(=O)(=O)c3ccccc3)CC2)cc1NCCc1ccccc1`, the displacement is 7.8%.

For `O=C1NC(=O)N(c2ccccc2)C(=O)/C1=C\c1ccc(OCc2ccccc2F)cc1`, the displacement came out at 12.9%.

Consider `COc1ccc(-c2nn(-c3ccccc3)cc2C=O)cc1[N+](=O)[O-]`, for which the displacement was found to be -1.7%.

`CCOC(=O)c1ccc(-c2ccc(/C=C3/C(=O)NC(=O)N(c4ccccc4)C3=O)o2)cc1`: the displacement amounted to 88.5%.

As to `CCc1ccc(-c2csc(N3N=C(c4cccs4)CC3c3ccc(F)cc3)n2)cc1` (stereo not given), the displacement was determined as 0.2%.

Regarding `O=C1c2ccccc2C(=O)c2c(NCCO)ccc(NCCO)c21`, the displacement turned out to be 46.4%.

For `Cc1ccccc1NC(=O)C1CC(=O)N(c2ccccc2)C1` (stereo not given), the displacement was 6.2%.

On to `O=c1[nH]cc(N=Cc2ccccc2)c(=O)[nH]1`, for which the displacement stood at -2.8%.

Regarding `CCC1=NN2C(=N)/C(=C/c3ccc(-c4ccc(F)c(Cl)c4)o3)C(=O)N=C2S1`, the displacement is -0.2%.

Regarding `COC(=O)c1sccc1NC(=O)c1cc(-c2ccccc2Cl)nc2ccccc12`, the displacement worked out at 22.7%.

Consider `C=CCN1C(=O)/C(=C\c2cc(Cl)ccc2OCc2ccccc2F)SC1=S`, for which the displacement was found to be 60.2%.

Turning to `O=C(Nc1ccccc1[N+](=O)[O-])c1ccccc1Cl`, the displacement came out at 8.4%.

On to `O=C(CSc1ccccn1)Nc1ccc2c(c1)C(=O)c1ccccc1C2=O`, for which the displacement worked out at 54.6%.

Take `CCC(=O)Nc1ccc(NC(=O)/C=C/c2ccc(-c3ccc(Cl)cc3Cl)o2)cc1`: the displacement came out at -14.5%.

Consider `N#C/C(=C\c1ccc(-c2cccc(C(F)(F)F)c2)o1)c1ccc(Cl)cc1`, for which the displacement worked out at -15.3%.

`COc1cccc(OCCn2cc(C=C3C(=O)NC(=S)NC3=O)c3ccccc32)c1`: the displacement was determined as 36.6%.

For `O=C(Oc1ccc(/C=N/O)cc1)c1ccc(Br)cc1`, the displacement is 1.6%.

With `Cc1ccc2[nH]c(C)c(CN(C)Cc3ccccc3)c(=O)c2c1`, the displacement is -15.8%.

Take `CC(NC(=O)COc1ccc(C=C2C(=O)NC(=O)NC2=O)cc1)c1ccccc1` (stereo not given): the displacement worked out at 7.3%.

Consider `COCCOC(=O)c1ccc(NC(=O)COc2cccc(C)c2C)cc1`, for which the displacement is 1.9%.

Turning to `Cc1cccc(/C=C2/SC(=S)N(Cc3ccccc3)C2=O)c1`, the displacement is 13.4%.

Regarding `Nc1cccc2c1C(=O)c1c(N)cccc1C2=O`, the displacement is -4.2%.

As for `O=C(NC1CCS(=O)(=O)C1)/C(=C\c1ccc(Br)cc1)NC(=O)c1ccccc1` (stereo not given), the displacement is 1.9%.

On to `CCOc1cc(/C=C2/SC(=S)N(C)C2=O)ccc1OC(=O)c1ccc(F)cc1`, for which the displacement worked out at 13.6%.

For `CCC(Oc1ccccc1)C(=O)NC(C)c1ccccc1` (stereo not given), the displacement was -18.9%.

For the compound `O=c1[nH]c(=O)n(Cc2ccc(F)cc2)c(O)c1/C=C1\C=Nc2ccccc21`, the displacement amounted to 51.3%.

For the compound `COc1cc2nnc(/C=C/C(C)=O)c(-c3ccc(C)o3)c2cc1OC`, the displacement is 48%.

On to `CN1CCN(Cc2c(O)ccc3cc(-c4nc5ccccc5s4)c(=O)oc23)CC1`, for which the displacement amounted to 121%.

With `CCN1C(=O)N(CC)C2C1N(COC(C)=O)C(=O)N2COC(C)=O` (stereo not given), the displacement was 1.5%.

As to `O=C(CC1S\C(=N/N=C/C=C/c2ccccc2)NC1=O)Nc1ccc(C(=O)O)cc1` (stereo not given), the displacement is 41.6%.

Turning to `COc1ccc(C(=O)N=Nc2c(O)[nH]c3c(C)cc([N+](=O)[O-])cc23)cc1`, the displacement was determined as 115%.

As for `O=C1OC(c2ccccc2I)=N/C1=C\c1cccc([N+](=O)[O-])c1`, the displacement is -4%.

With `N#C/C(=C\c1ccc(-c2ccccc2[N+](=O)[O-])o1)C(=O)Nc1cccc(Br)c1`, the displacement is -6.3%.

Turning to `COC1=C(c2ccccc2)C(=O)c2ccccc2C1=O`, the displacement turned out to be -8.5%.

Take `NNC(=O)COc1ccccc1OCCOCCOc1ccccc1OCC(=O)NN`: the displacement came out at -10.4%.

For the compound `COc1ccc(C2CC(=O)C3=C(C2)Nc2ccccc2NC3c2cccc(OC)c2OC)cc1OC` (stereo not given), the displacement was -3.7%.

For the compound `CCOc1c(I)cc(/C=C2\C(=O)ON=C2c2ccccc2)cc1OC`, the displacement amounted to 3.5%.

Take `Cc1csc(-c2cc3ccc(O)c(CN4CC5(C)CC4CC(C)(C)C5)c3oc2=O)n1` (stereo not given): the displacement was found to be 138%.

On to `CCSC1C(C)=C(C)C(=O)N1C(C)(C)c1cc(Cl)cc(Cl)c1` (stereo not given), for which the displacement stood at 21.2%.

`Cc1cc(/C=C2/NC(=S)NC2=O)c(C)n1-c1ccc(N2CCOCC2)cc1`: the displacement was found to be -9%.

As to `O=C(O)CCCN1C(=O)/C(=C\c2ccc(-c3ccc(Br)cc3)o2)SC1=S`, the displacement is -65.6%.

As to `COc1cccc(/C=C2/SC(=S)N(CCC(=O)Nc3c(C)n(C)n(-c4ccccc4)c3=O)C2=O)c1`, the displacement is 7.7%.

Take `CCc1ccccc1OCCCNC(C)(C)C`: the displacement came to 1.5%.

Consider `CCOc1ccc(Br)cc1C=Nc1c(C)n(C)n(-c2ccccc2)c1=O`, for which the displacement is -1.8%.

For the compound `CC(NC(=O)CN(c1cccc(C(F)(F)F)c1)S(C)(=O)=O)c1ccccc1` (stereo not given), the displacement was 0.7%.

As to `COc1cc(Br)c(/C=c2/sc3nc4ccccc4n3c2=O)cc1OC`, the displacement was found to be 132%.

Take `COc1cc(/C=C2/SC(NC(C)=O)=NC2=O)cc(OC)c1OC`: the displacement is 31.2%.

For the compound `Cc1ccc(C2C(C(=O)c3cccs3)=C(O)C(=O)N2c2nncs2)cc1` (stereo not given), the displacement was determined as 121%.

Turning to `O=C1NC(=Nc2cccc(O)c2)S/C1=C\c1ccc(F)cc1`, the displacement was found to be 75.8%.

For the origin of these results see PubChem BioAssay AID1240 (Sanford-Burnham Center for Chemical Genomics, 2008).
